# Data: PMC7862700, “An all-to-all approach to the identification of sequence-specific readers for epigenetic DNA modifications on cytosine”
# What was measured:
# Experiment in all cases: DAPPL (digital affinity profiling via proximity ligation, sequencing); 10 mM Tris-HCl pH 7.5, 50 mM NaCl, 1 mM DTT, 4% glycerol, room temperature, 30 min; GST-TFs on glutathione beads, 16-mer random dsDNA library, 0.1% formaldehyde crosslink after washing; high values mean tight binding
# [1] = biological target: T1, FLI1 (Homo sapiens, UniProt Q01543 1-452); conditions: protein: recombinant; tags: N-terminal GST; dsDNA, one strand shown
# T1 sequence: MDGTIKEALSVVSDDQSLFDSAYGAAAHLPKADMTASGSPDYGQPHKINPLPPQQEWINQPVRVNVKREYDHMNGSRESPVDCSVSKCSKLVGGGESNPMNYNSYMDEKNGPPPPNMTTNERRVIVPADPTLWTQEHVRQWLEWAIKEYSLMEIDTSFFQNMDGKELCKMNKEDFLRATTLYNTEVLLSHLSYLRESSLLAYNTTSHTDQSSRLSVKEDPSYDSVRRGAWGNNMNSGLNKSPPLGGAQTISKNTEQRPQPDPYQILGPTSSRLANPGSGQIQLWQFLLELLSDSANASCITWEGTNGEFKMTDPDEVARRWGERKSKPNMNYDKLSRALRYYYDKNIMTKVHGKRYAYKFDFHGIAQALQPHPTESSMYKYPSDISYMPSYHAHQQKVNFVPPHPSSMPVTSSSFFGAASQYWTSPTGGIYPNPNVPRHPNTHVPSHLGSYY
# Summary of the method: (§1)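 Human transcription factors were made in yeast as GST fusions, captured on glutathione beads and barcoded with DNA. With a tag-only sample included, the pool was incubated with 200 nmole of a random double-stranded 16-mer DNA library in Tris/NaCl/DTT/glycerol buffer at room temperature for 30 min, then crosslinked with 0.1% formaldehyde after washing, ligated by proximity, amplified and sequenced. For binding signal, each hexamer's read frequency for a factor is divided by its frequency for the tag-only sample.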
# [2] = biological target: T2, ELK1 (Homo sapiens, UniProt P19419 1-428); conditions: protein: recombinant; tags: N-terminal GST; dsDNA, one strand shown
# T2 sequence: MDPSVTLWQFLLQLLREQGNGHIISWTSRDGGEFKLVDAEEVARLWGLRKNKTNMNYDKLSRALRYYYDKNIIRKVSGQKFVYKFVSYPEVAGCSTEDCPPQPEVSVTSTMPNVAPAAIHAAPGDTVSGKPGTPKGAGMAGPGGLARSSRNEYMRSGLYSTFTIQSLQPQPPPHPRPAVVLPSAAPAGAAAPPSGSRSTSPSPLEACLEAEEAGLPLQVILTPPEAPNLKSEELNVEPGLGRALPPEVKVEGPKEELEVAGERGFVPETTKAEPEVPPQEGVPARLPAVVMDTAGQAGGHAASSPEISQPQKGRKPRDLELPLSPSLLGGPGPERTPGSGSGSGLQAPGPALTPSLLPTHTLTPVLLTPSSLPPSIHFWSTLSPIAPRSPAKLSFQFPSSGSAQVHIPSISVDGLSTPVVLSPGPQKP
# Summary of the method: as §1
# [3] = biological target: T3, GABPA (Homo sapiens, UniProt Q06546 1-454); conditions: protein: recombinant; tags: N-terminal GST; dsDNA, one strand shown
# T3 sequence: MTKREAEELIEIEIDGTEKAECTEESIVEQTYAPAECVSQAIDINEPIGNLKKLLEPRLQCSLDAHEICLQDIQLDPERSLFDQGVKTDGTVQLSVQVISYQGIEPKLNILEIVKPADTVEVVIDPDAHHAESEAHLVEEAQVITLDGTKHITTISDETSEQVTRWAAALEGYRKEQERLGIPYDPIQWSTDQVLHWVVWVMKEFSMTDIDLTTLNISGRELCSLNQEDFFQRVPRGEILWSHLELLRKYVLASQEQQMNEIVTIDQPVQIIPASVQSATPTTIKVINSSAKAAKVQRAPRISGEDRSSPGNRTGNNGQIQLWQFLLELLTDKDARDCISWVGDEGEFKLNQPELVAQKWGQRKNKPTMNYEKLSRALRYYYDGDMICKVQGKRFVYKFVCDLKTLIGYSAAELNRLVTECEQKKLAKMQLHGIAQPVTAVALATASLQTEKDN
# Summary of the method: as §1
# [4] = biological target: T4, ERG (Homo sapiens, UniProt P11308 1-479); conditions: protein: recombinant; tags: N-terminal GST; dsDNA, one strand shown
# T4 sequence: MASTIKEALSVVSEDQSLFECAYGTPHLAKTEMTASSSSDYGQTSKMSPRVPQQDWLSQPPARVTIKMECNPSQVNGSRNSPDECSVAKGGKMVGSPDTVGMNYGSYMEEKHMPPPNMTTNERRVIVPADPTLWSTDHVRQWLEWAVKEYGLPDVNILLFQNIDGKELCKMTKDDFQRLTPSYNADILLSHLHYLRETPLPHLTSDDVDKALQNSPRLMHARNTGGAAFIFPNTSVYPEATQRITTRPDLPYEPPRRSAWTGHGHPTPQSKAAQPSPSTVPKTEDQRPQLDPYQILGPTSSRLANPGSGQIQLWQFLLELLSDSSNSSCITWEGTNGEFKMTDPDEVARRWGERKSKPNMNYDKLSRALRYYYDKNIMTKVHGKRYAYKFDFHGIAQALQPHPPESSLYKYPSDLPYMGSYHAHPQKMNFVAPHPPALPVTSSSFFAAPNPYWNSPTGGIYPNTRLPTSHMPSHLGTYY
# Summary of the method: as §1
# [5] = biological target: ELF1 (Homo sapiens, UniProt P32519 1-619); conditions: protein: recombinant; tags: N-terminal GST; dsDNA, one strand shown
# Chain of ELF1 (P32519 whole entry): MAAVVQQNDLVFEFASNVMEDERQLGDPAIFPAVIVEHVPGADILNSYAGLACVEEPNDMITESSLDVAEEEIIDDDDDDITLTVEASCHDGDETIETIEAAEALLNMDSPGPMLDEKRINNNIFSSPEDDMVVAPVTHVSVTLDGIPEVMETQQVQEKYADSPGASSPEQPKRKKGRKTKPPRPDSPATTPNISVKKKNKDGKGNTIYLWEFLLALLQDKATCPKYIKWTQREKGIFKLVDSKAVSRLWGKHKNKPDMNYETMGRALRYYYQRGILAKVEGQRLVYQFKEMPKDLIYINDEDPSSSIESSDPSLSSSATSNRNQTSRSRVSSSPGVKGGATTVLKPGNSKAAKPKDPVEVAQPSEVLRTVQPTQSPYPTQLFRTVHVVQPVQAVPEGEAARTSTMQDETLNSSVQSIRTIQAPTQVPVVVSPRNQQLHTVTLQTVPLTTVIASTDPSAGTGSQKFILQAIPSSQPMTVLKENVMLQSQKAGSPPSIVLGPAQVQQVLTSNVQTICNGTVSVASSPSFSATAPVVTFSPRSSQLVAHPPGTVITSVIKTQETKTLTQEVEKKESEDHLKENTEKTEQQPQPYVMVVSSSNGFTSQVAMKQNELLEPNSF
# Summary of the method: as §1
# [6] = biological target: T5, EHF (Homo sapiens, UniProt Q9NZC4 1-300); conditions: protein: recombinant; tags: N-terminal GST; dsDNA, one strand shown
# T5 sequence: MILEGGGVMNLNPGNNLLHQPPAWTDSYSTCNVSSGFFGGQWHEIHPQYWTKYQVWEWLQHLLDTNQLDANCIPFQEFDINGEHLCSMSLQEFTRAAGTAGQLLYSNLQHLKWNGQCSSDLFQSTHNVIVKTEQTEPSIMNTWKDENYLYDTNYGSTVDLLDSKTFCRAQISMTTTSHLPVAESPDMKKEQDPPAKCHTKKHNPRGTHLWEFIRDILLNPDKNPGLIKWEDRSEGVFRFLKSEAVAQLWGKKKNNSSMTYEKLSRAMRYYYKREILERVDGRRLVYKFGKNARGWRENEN
# Summary of the method: as §1
# [7] = biological target: SPI1 (Homo sapiens, UniProt P17947 1-270); conditions: protein: recombinant; tags: N-terminal GST; dsDNA, one strand shown
# Summary of the method: as §1
# [8] = biological target: SPIB (Homo sapiens, UniProt Q01892 1-262); conditions: protein: recombinant; tags: N-terminal GST; dsDNA, one strand shown
# Chain of SPIB (Q01892 whole entry): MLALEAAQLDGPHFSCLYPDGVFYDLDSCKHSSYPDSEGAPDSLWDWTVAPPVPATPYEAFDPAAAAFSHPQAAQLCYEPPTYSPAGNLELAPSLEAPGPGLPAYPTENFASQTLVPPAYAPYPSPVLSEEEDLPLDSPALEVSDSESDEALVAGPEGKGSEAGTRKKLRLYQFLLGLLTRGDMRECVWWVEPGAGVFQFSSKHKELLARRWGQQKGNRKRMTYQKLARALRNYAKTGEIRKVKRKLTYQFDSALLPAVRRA
# Summary of the method: as §1
# [9] = biological target: T6, ELK3 (Homo sapiens, UniProt P41970 1-407); conditions: protein: recombinant; tags: N-terminal GST; dsDNA, one strand shown
# T6 sequence: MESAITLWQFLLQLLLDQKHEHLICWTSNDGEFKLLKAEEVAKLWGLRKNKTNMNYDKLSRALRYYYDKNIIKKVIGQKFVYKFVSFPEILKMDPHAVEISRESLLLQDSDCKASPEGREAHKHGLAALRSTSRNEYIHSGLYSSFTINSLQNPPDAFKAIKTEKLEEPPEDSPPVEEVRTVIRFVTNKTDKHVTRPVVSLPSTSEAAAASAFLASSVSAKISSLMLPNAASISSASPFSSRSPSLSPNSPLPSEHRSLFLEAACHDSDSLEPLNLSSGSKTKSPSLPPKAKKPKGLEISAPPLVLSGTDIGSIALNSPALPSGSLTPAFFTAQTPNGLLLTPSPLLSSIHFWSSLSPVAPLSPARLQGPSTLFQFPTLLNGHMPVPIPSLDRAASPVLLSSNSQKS
# Summary of the method: as §1
# [10] = biological target: T7, FEV (Homo sapiens, UniProt Q99581 1-238); conditions: protein: recombinant; tags: N-terminal GST; dsDNA, one strand shown
# T7 sequence: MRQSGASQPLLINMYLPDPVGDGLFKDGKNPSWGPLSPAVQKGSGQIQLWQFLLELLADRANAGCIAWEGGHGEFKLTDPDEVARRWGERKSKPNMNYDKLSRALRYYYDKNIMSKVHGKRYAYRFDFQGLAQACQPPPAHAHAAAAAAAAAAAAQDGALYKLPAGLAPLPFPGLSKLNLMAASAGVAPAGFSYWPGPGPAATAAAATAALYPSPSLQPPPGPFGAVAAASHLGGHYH
# Summary of the method: as §1
# [11] = biological target: ETV5 (Homo sapiens, UniProt P41161 1-510); conditions: protein: recombinant; tags: N-terminal GST; dsDNA, one strand shown
# Chain of ETV5 (P41161 whole entry): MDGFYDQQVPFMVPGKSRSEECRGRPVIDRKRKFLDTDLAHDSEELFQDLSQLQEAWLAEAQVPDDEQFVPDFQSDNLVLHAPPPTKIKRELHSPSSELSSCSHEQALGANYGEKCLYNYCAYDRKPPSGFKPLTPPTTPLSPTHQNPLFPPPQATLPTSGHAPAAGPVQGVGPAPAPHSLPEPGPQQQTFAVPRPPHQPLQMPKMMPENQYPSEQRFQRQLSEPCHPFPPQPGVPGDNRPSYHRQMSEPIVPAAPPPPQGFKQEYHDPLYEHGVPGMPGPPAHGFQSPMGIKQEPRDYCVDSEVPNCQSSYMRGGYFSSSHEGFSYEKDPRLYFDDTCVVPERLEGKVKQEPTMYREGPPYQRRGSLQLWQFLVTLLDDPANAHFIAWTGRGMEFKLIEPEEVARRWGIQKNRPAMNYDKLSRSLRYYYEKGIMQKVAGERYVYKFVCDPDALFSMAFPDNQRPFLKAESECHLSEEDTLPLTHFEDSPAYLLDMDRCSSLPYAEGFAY
# Summary of the method: as §1
# [12] = biological target: HSF1 (Homo sapiens, UniProt Q00613 1-529); conditions: protein: recombinant; tags: N-terminal GST; chain copies: 3; dsDNA, one strand shown
# Chain of HSF1 (Q00613 whole entry): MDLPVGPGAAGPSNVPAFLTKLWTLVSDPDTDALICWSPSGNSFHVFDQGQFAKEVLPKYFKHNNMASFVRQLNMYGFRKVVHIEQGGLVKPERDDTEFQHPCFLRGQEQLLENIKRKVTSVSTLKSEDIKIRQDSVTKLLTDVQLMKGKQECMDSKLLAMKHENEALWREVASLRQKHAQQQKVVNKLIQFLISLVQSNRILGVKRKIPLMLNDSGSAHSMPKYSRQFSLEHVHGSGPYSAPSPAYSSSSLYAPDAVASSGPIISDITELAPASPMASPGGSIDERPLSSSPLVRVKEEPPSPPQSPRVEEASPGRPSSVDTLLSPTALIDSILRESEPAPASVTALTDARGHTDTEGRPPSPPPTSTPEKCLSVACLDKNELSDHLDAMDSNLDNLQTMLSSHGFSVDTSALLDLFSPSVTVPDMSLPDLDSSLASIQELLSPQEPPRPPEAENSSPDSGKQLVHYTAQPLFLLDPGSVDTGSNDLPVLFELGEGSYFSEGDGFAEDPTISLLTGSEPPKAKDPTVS
# Summary of the method: as §1
# [13] = biological target: T8, SPIC (Homo sapiens, UniProt Q8N5J4 1-248); conditions: protein: recombinant; tags: N-terminal GST; dsDNA, one strand shown
# T8 sequence: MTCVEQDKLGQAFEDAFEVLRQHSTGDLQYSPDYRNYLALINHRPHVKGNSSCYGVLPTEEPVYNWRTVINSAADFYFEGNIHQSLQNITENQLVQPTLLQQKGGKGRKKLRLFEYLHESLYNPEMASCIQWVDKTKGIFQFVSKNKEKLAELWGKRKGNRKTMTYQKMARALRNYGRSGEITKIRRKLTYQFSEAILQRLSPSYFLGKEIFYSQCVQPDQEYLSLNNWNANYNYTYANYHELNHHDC
# Summary of the method: as §1
# [14] = biological target: ELF4 (Homo sapiens, UniProt Q99607 1-663); conditions: protein: recombinant; tags: N-terminal GST; dsDNA, one strand shown
# Chain of ELF4 (Q99607 whole entry): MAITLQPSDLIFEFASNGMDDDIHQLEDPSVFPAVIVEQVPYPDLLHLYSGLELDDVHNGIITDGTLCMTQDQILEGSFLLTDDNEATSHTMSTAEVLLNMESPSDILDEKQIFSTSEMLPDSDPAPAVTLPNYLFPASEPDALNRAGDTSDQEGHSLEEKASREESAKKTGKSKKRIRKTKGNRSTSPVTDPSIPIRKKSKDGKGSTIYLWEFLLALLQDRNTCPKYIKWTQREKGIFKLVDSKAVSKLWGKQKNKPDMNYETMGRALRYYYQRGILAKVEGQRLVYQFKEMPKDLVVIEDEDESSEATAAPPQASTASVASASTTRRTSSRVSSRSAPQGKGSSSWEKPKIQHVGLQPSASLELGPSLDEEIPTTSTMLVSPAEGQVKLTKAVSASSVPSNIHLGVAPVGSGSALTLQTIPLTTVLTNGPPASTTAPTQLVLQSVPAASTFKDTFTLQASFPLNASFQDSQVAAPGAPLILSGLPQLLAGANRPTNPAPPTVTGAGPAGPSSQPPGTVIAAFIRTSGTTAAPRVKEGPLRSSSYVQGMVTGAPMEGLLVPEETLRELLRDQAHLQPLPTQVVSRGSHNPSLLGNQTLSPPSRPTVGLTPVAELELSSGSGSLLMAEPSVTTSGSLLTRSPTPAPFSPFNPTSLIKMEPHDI
# Summary of the method: as §1
# [15] = biological target: T9, ELK4 (Homo sapiens, UniProt P28324-2 1-405); conditions: protein: recombinant; tags: N-terminal GST; dsDNA, one strand shown
# T9 sequence: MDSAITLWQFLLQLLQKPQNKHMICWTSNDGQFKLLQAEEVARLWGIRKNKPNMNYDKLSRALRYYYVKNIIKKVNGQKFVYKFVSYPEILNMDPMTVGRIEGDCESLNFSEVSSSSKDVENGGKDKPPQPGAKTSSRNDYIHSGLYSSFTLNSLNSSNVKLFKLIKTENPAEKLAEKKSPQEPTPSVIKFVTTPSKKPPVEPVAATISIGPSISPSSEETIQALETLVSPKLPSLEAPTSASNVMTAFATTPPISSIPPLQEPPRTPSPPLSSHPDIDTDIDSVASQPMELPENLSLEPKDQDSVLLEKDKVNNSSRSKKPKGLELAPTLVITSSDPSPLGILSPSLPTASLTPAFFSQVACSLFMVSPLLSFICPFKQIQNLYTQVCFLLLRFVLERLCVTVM
# Summary of the method: as §1
# [16] = biological target: T10, ETV2 (Homo sapiens, UniProt O00321 1-342); conditions: protein: recombinant; tags: N-terminal GST; dsDNA, one strand shown
# T10 sequence: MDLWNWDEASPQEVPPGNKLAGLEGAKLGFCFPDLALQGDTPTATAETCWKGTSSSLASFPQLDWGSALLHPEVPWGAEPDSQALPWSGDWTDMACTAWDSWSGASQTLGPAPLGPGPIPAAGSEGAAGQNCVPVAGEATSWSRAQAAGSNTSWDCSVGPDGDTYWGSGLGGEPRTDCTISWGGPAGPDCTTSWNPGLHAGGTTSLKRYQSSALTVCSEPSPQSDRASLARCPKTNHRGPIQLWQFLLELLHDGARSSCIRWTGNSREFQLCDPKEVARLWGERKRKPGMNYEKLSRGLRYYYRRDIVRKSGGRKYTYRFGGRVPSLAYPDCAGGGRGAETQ
# Summary of the method: as §1
# [17] = biological target: T11, ELF3 (Homo sapiens, UniProt P78545 1-371); conditions: protein: recombinant; tags: N-terminal GST; dsDNA, one strand shown
# T11 sequence: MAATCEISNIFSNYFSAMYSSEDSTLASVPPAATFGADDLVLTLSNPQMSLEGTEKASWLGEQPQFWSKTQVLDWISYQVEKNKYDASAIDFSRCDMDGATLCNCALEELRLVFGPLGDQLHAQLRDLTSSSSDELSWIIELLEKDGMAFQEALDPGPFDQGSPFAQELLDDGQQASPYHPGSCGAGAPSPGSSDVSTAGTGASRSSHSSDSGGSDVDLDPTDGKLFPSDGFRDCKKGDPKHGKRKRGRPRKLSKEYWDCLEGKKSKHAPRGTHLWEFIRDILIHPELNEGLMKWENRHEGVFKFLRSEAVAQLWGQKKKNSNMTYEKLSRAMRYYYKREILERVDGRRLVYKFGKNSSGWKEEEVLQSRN
# Summary of the method: as §1
# [18] = biological target: CRX (Homo sapiens, UniProt O43186 1-299); conditions: protein: recombinant; tags: N-terminal GST; dsDNA, one strand shown
# Chain of CRX (O43186 whole entry): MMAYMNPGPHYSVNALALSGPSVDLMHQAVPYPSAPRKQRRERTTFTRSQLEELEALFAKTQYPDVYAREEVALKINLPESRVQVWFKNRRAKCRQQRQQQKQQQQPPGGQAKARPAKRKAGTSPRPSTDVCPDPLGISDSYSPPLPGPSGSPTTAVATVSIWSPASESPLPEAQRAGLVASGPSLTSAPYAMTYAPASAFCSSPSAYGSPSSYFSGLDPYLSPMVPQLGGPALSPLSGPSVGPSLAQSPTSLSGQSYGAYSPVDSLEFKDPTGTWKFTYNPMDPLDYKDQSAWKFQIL
# Summary of the method: as §1
# [19] = biological target: ETV1 (Homo sapiens, UniProt P50549 1-477); conditions: protein: recombinant; tags: N-terminal GST; dsDNA, one strand shown
# Chain of ETV1 (P50549 whole entry): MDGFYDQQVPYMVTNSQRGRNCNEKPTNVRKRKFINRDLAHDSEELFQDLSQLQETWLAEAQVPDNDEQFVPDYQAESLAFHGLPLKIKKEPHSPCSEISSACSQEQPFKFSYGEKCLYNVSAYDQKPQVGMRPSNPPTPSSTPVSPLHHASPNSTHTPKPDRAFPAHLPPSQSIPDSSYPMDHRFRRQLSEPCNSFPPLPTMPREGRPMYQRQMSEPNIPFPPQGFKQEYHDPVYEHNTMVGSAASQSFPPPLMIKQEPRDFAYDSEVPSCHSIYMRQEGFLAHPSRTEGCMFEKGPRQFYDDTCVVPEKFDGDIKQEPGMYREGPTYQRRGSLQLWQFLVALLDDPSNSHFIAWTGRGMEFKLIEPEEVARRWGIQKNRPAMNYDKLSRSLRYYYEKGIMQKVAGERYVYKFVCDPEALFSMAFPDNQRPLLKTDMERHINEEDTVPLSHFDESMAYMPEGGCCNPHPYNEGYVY
# Summary of the method: as §1
sequence,measurement,setting,value
CCTTAT,binding signal,[1],"1.53 fold enrichment (6-mer frequency, TF over GST control)"
same,binding signal,[2],"1.34 fold enrichment (6-mer frequency, TF over GST control)"
same,binding signal,[3],"1.48 fold enrichment (6-mer frequency, TF over GST control)"
same,binding signal,[4],"1.45 fold enrichment (6-mer frequency, TF over GST control)"
same,binding signal,[5],"1.39 fold enrichment (6-mer frequency, TF over GST control)"
same,binding signal,[6],"1.57 fold enrichment (6-mer frequency, TF over GST control)"
same,binding signal,[7],"1.6 fold enrichment (6-mer frequency, TF over GST control)"
same,binding signal,[8],"1.49 fold enrichment (6-mer frequency, TF over GST control)"
same,binding signal,[9],"1.28 fold enrichment (6-mer frequency, TF over GST control)"
same,binding signal,[10],"1.4 fold enrichment (6-mer frequency, TF over GST control)"
same,binding signal,[11],"1.41 fold enrichment (6-mer frequency, TF over GST control)"
same,binding signal,[12],"1.35 fold enrichment (6-mer frequency, TF over GST control)"
same,binding signal,[13],"1.33 fold enrichment (6-mer frequency, TF over GST control)"
same,binding signal,[14],"1.47 fold enrichment (6-mer frequency, TF over GST control)"
same,binding signal,[15],"1.45 fold enrichment (6-mer frequency, TF over GST control)"
same,binding signal,[16],"1.39 fold enrichment (6-mer frequency, TF over GST control)"
same,binding signal,[17],"1.37 fold enrichment (6-mer frequency, TF over GST control)"
same,binding signal,[18],"1.77 fold enrichment (6-mer frequency, TF over GST control)"
same,binding signal,[19],"1.62 fold enrichment (6-mer frequency, TF over GST control)"
